# Test results taken from PubChem BioAssay.
# The source made the active and inactive calls.
# Assays:
# [1] = test system: Plasmodium falciparum Sir2 (PF13_0152, Sir2A); assay: Plasmodium falciparum Sir2A binding compounds – biochemical, small-molecule microarray, 635 nm fluorescence, primary screen (AID 1098); details: fluorescence 635 nm, higher = more signal;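 note: score merges spot fluorescence intensity with its signal-to-noise ratio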
# [2] = probe aDKK1 binding to arrayed compounds – biochemical, biotinylated probe, 635/667 nm fluorescence, primary screen (AID 1099); details: small-molecule microarray, higher = more signal;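 note: score merges 667nm spot fluorescence with signal to noise across triplicate slides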
# [3] = probe aCHRDL2 binding to arrayed compounds – biochemical, biotinylated probe, 635/667 nm fluorescence, primary screen (AID 1100); details: small-molecule microarray, higher = more signal
# [4] = change in splice reporter luminescence, either direction, cell-based, HEK293, spliceosome inhibition project, primary screen (AID 1101); details: HEK293 splicing luciferase reporter, 24 h, higher = more signal, called active from +8 up or from −8 down;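 note: HEK293 cells carrying a splicing-competent luciferase reporter gene; test concentration not given here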
# [5] = target: Fibroblast growth factor 10 (Homo sapiens) (UniProt O15520); assay: compounds binding fibroblast growth factor 10 – biochemical, small-molecule microarray, 635 nm fluorescence, primary screen (AID 1102); details: FGF10 binding, fluorescence 635 nm, higher = more signal
# [6] = test system: glycogen synthase kinase-3 (GSK3A per assay name; protocol says GSK3B); assay: compounds binding glycogen synthase kinase-3 – biochemical, small-molecule microarray, 635 nm fluorescence, GSK3A, primary screen (AID 1103); details: fluorescence 635 nm, higher = more signal; note: the record names both GSK3A and GSK3B
# [7] = target: Epidermal growth factor receptor (Homo sapiens) (UniProt P00533); assay: compounds binding epidermal growth factor receptor – biochemical, small-molecule microarray, 635 nm fluorescence, primary screen (AID 1104); details: EGFR binding, higher = more signal;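 note: score merges 667 nm emission intensity with spot signal to noise over triplicate slides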
# [8] = target: Follistatin-related protein 3 (Homo sapiens) (UniProt O95633); assay: compounds binding follistatin-related protein 3 – biochemical, small-molecule microarray, 635 nm fluorescence, primary screen (AID 1105); details: FSTL3 binding, higher = more signal;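 note: score merges emission near 667 nm and signal to noise per printed spot across three slides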
# [9] = target: Dickkopf-related protein 1 (Homo sapiens) (UniProt O94907); assay: small molecules binding DKK1 protein – biochemical, small-molecule microarray, 635 nm fluorescence scan, primary screen (AID 1106); details: higher = more signal;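 note: score merges emission near 667 nm with signal to noise over three replicate slides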
# [10] = test system: Inhibin beta A chain (activin A); assay: small molecules binding activin A – biochemical, small-molecule microarray, 635 nm fluorescence scan, primary screen (AID 1107); details: INHBA, higher = more signal;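 note: mouse activin A protein probed at 4.33 µg/mL on printed slides; score merges bound-protein fluorescence near 667 nm with spot signal-to-noise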
# [11] = test system: Human papillomavirus type 1a protein E7 (residues 44-93); assay: small molecules binding HPV E7 44-93 – biochemical, small-molecule microarray, residues 44-93, 635 nm fluorescence, primary screen (AID 1108); details: fluorescence 635 nm, higher = more signal;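 note: E7 fragment applied at 1 µg/mL in TBST for 1 h at 4 C; score combines spot fluorescence with its signal to noise ratio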
# [12] = hepatitis C replication reporter changes, two-sided – Huh7 cells, luciferase reporter, HCV replication inhibitor project, primary screen (AID 1109); details: Huh7 HCV replicon luciferase reporter, 48 h; higher = more signal;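 note: huh7 hepatoma cells harbouring a luciferase neomycin HCV replicon reporter; luciferase luminescence as measure of HCV replicon replication; test concentration not given here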
# [13] = target: Left-right determination factor 2 (Homo sapiens) (UniProt O00292); assay: small molecules binding LEFTY2 protein – biochemical, small-molecule microarray, 635 nm fluorescence scan, primary screen (AID 1110); details: higher = more signal
# [14] = target: Calmodulin-1 (Homo sapiens) (UniProt P0DP23); assay: small molecules binding calmodulin-1 with EGTA – biochemical, small-molecule microarray, Cy5-labelled CALM1, profiling panel (AID 1111); details: Cy5-CALM1 binding fluorescence, higher = more signal;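 note: labelled calmodulin applied in Tris saline Tween buffer holding calcium plus EGTA and DTT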
# [15] = target: Calmodulin-1 (Homo sapiens) (UniProt P0DP23); assay: small molecules binding Ca-loaded calmodulin-1 – biochemical, small-molecule microarray, Cy5-labelled CALM1, plus calcium, artefact control for SMM control-protein annotation, profiling panel (AID 1112); details: Cy5-CALM1 binding fluorescence, higher = more signal;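 note: score merges spot fluorescence with signal to noise from triplicate slides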
# [16] = probe aWnt5a binding to arrayed compounds – biochemical, biotinylated probe, 635/667 nm fluorescence, primary screen (AID 1113); details: small-molecule microarray, higher = more signal;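 note: score merges 667 nm fluorescence intensity with signal-to-noise per printed feature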
# [17] = probe aShh binding to arrayed compounds – biochemical, biotinylated probe, 635/667 nm fluorescence, primary screen (AID 1114); details: small-molecule microarray, higher = more signal;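 note: probe is biotin-labelled aShh protein from a stem cell growth factor screen; measures binding of labelled protein to compounds printed on the slide; score merges feature fluorescence at 667 nm with signal-to-noise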
# [18] = probe aNog binding to arrayed compounds – biochemical, biotinylated probe, 635/667 nm fluorescence, primary screen (AID 1115); details: small-molecule microarray, higher = more signal;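 note: probe is biotinylated aNog protein used at 0.15 µg/mL for 1 h at 4 C; z-score combines 667 nm fluorescence of each spot with its signal to noise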
# [19] = target: Torsin-1A-interacting protein 1 (Homo sapiens) (UniProt Q5JTV8); assay: compound microarray binding of lysate hLAP1 – cell lysate, small-molecule microarray, COS7 lysate, 635/667 nm fluorescence, primary screen (AID 1116); details: 635 nm fluorescence, higher = more signal
# [20] = target: Alpha-bungarotoxin (Bungarus multicinctus) (UniProt P60615); assay: compounds binding labelled alpha-BTX control protein – biochemical, small-molecule microarray, Alexa647 label, 635/667 nm fluorescence, artefact control for SMM control protein annotation, profiling panel (AID 1117); details: alpha-BTX-A647 binding fluorescence, higher = more signal
# Chain of Alpha-bungarotoxin (Bungarus multicinctus) (P60615 whole entry, looked up): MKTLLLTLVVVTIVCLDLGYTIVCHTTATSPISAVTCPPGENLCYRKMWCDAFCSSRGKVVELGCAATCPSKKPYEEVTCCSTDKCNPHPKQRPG
# Chain of Left-right determination factor 2 (Homo sapiens) (O00292 whole entry, looked up): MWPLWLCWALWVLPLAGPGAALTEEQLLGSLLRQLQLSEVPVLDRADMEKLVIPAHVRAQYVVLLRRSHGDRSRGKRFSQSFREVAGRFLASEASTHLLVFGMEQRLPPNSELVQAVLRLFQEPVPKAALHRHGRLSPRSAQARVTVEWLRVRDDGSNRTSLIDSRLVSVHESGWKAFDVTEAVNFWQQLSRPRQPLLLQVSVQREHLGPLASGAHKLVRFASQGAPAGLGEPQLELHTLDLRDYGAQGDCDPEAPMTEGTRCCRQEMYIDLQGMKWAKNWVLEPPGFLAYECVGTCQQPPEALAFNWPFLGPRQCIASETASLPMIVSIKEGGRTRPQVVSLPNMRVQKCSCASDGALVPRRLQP
# Chain of Follistatin-related protein 3 (Homo sapiens) (O95633 whole entry, looked up): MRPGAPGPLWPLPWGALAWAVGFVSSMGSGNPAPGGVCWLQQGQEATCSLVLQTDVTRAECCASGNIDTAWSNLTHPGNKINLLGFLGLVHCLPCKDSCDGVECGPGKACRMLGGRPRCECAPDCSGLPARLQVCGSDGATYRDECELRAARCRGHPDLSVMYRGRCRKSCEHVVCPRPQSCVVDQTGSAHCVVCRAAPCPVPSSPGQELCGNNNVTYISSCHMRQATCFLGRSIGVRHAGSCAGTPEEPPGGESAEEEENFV
# Chain of Epidermal growth factor receptor (Homo sapiens) (P00533 whole entry, looked up): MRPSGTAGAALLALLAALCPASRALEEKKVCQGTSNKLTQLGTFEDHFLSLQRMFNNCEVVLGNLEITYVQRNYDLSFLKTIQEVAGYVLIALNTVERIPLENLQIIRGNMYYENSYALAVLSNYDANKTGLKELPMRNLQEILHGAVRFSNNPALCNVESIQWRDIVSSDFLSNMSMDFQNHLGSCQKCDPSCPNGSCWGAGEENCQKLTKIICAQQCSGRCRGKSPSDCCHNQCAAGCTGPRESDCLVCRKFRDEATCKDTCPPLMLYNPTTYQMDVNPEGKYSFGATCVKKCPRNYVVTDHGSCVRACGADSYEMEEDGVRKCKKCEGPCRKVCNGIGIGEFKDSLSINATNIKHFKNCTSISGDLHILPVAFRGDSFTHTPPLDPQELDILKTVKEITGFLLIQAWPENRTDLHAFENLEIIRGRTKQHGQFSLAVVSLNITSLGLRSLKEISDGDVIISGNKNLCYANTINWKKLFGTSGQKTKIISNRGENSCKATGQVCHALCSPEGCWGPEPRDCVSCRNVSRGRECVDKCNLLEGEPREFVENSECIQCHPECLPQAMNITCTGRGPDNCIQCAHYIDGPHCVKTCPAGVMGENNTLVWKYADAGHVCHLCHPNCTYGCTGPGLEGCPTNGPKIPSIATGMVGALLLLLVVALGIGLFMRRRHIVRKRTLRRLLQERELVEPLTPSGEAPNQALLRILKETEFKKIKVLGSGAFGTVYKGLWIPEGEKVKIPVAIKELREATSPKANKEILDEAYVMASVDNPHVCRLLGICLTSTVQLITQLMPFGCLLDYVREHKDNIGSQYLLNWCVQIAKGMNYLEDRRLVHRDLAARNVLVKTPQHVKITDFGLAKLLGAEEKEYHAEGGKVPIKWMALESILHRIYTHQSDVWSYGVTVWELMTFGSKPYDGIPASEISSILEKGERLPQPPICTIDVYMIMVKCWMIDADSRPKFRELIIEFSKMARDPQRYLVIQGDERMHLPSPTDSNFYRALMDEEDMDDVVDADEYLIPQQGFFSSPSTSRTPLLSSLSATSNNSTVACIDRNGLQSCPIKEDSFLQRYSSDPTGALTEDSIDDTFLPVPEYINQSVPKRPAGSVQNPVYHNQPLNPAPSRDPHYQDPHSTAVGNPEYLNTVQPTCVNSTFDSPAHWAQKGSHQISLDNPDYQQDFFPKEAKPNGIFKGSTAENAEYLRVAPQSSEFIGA
# Chain of Dickkopf-related protein 1 (Homo sapiens) (O94907 whole entry, looked up): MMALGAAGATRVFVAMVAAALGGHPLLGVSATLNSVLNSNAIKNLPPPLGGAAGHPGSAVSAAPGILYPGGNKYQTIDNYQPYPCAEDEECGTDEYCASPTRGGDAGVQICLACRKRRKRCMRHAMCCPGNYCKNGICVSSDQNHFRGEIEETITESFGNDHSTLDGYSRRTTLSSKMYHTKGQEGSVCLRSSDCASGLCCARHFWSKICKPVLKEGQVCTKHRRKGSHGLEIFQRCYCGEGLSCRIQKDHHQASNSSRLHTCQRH
# Chain of Torsin-1A-interacting protein 1 (Homo sapiens) (Q5JTV8 whole entry, looked up): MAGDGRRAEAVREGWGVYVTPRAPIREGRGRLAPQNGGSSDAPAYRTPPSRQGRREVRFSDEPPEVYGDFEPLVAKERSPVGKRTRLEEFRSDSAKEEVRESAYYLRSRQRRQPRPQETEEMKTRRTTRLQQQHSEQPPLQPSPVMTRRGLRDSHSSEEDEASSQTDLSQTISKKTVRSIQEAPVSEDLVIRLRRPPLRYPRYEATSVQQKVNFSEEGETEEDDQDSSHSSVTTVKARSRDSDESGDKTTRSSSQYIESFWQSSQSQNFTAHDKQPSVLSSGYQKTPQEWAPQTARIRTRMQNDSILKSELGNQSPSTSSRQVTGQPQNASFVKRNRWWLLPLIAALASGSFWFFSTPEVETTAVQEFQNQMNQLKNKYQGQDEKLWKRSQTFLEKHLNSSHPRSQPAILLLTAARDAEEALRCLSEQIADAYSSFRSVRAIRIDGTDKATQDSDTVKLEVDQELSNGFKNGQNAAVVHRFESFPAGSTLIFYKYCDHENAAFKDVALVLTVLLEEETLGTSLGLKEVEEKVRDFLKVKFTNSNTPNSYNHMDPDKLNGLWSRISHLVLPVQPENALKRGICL
# Chain of Fibroblast growth factor 10 (Homo sapiens) (O15520 whole entry, looked up): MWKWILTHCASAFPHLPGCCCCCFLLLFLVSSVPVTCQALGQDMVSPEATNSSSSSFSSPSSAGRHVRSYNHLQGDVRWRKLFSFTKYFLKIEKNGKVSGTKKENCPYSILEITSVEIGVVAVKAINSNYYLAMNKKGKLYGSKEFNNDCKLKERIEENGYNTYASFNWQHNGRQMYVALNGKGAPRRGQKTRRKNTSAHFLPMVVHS
Compound,composite z-score [1],composite z-score [2],composite z-score [3],z-score [4],composite z-score [5],composite z-score [6],composite z-score [7],composite z-score [8],composite z-score [9],composite z-score [10],composite z-score [11],z-score [12],composite z-score [13],composite z-score [14],composite z-score [15],composite z-score [16],composite z-score [17],composite z-score [18],composite z-score [19],composite z-score [20]
COc1ccc(O[C@H]2C=C[C@@H](c3ccccc3)O[C@@H]2CON=C2[C@H]3CCn4c(=O)n(-c5ccccc5)c(=O)n4[C@H]3[C@H](O)[C@@H]3O[C@H]23)cc1,0.393,0.214,-0.224,1.09 (inactive),0.464,0.417,0.318,0.584,0.288,0.338,0.807,-4.67,0.505,0.719,-0.21,-0.0192,-0.0769,-0.0855,0.24,0.974
C[C@@H]1CC[C@H]2C(=O)O[C@@H](COc3ccc(C(C)(C)C)cc3)CN2[C@@H]1c1ccc(Br)cc1,-0.0295,-0.339,-0.0805,-0.36 (inactive),-0.828,-0.796,-0.291,-0.964,-0.924,0.011,-0.631,-0.0485,-0.403,-0.121,0.578,-0.179,-0.289,0.105,-0.319,0
C=C(C)C(=O)OCC1CN2[C@@H](CC[C@@H](C)[C@@H]2c2ccc(Br)cc2)C(=O)O1 (stereo not given in full),0.299,-0.201,-0.118,0.411 (inactive),0.237,0.363,-0.202,0.0267,0.147,-0.0608,0.0141,0.159,0.501,-0.15,-0.566,-0.199,-0.229,0.184,0.522,0.499
CC(CCN1CCCCc2nc(C)c(C)cc21)=NO[C@H](C)c1cn([C@H](CO)Cc2ccccc2)nn1,0.79,-0.0963,-0.65,0.339 (inactive),0.383,-0.393,0.773,1.25,0.885,1.15,0.0596,-1.13,0.708,-0.418,-0.763,0.103,0.163,-0.208,0.488,-0.276
CC(C)(C)N1C(=O)[C@H]2[C@H]3[C@H](O)C=CC(=O)[C@@H]3CC[C@H]2C1=O,0.294,-0.407,-0.428,-0.128 (inactive),0.429,0.695,0.437,0.711,0.715,-0.214,0.264,0.133,0.296,0.0361,-0.586,-0.13,0.0121,0.0637,-0.288,0.0991
C=Cc1ccc([C@H]2N[C@H](C(=O)O)CC[C@@H]2C)cc1,-0.642,0.178,0.02,0.0747 (inactive),0.741,-0.88,0.14,0.505,0.723,0.363,-1.08,-1.09,0.712,-0.478,0.222,-0.105,-0.0553,-0.147,-0.0037,-0.112
CO[C@@H]1C=CCC(=O)N[C@@H](C)C(=O)OC[C@@H](OC)[C@H](C)CCCC(=O)OC[C@H]1C,1.55,-0.352,-1.05,-0.646 (inactive),0.473,0.0516,1.08,1.22,1.64,1.23,-2.89,-1.41,1.41,-1.23,-2.04,-0.0694,-0.206,-0.345,0.95,-0.11
CON=Cc1ccc(C(=O)N2[C@H](c3ccc(C)cc3)[C@@H](C)CC[C@H]2C(=O)OC)cc1,0.365,-0.254,-0.541,0.224 (inactive),0.52,0.873,0.594,0.512,0.573,0.339,1.25,-1.33,-0.203,-0.129,-0.121,-0.0044,0.0684,-0.0503,-0.0018,0.449
C#CCCCON=C1C[C@@H](O)[C@@H](O)[C@@H]2[C@@H]3C(=O)N(CC)C(=O)[C@@H]3CC[C@@H]12,0.254,-0.129,-0.697,0.401 (inactive),1.18,0.545,0.631,0.496,0.628,-0.236,0.431,-0.113,0.507,-0.4,-0.749,-0.164,-0.197,-0.133,0.586,1.27
CC(C)=CCCC(C)=CCON=C1C[C@@H](O)[C@@H](O)[C@@H]2[C@@H]3C(=O)N(C[C@@H]4CCCO4)C(=O)[C@@H]3CC[C@H]12,0.346,-0.257,-0.762,0.91 (inactive),1.37,1.25,1.29,1.39,1.46,1,1.11,-0.0626,0.957,0.0209,0.228,-0.0783,0.0952,-0.278,0.986,1.15
COC(=O)CC=C[C@@H](C)[C@@H](C=NOCC[C@@H]1C=C[C@H](OC(C)=O)[C@@H](COC(C)=O)O1)OC,0.381,-0.0928,-0.546,1.21 (inactive),0.933,0.328,0.498,0.651,0.556,-0.3,0.107,-0.488,0.589,-1,-1.78,-0.0346,0.284,-0.205,0.473,-0.484
O=C1[C@H]2[C@H]3[C@H](O)[C@H](O)CC(=NO[C@@H]4O[C@H](CO)[C@@H](O)[C@H](O)[C@H]4O)[C@H]3CC[C@H]2C(=O)N1c1cccc(Oc2ccccc2)c1,0.0739,-0.187,-0.478,0.0512 (inactive),0.73,0.67,0.508,0.598,0.71,-0.204,0.583,-0.243,0.723,-0.0761,-0.474,-0.168,-0.349,-0.129,0.675,-0.0791
COc1cccc([C@H]2Oc3ccc(OC)cc3C(=NOC[C@@H](C)[C@H](OCc3ccccc3)C(C)C)[C@@H]2O)c1,-0.0088,0.197,0.101,-0.171 (inactive),0.325,0.332,-0.168,0.242,0.304,0.0185,0.274,-2.55,0.476,-0.0749,0.619,-0.206,-0.0858,0.2,0.251,0.452
CO[C@H]1COC(=O)CCC[C@@H](C)[C@H](OC)COC(=O)[C@@H](C)NC(=O)CC=C[C@@H]1C,1.69,-0.502,-1.14,-1.15 (inactive),0.313,0.97,1.2,0.938,1.57,1.21,-1.44,-1.29,1.19,-0.654,-1.61,-0.117,0.0483,-0.0684,0.992,-0.314
CO[C@H](C1CCCCC1)[C@H](C)C=CCC(=O)OCCCc1ccccc1,-0.023,-0.38,-0.708,-0.0118 (inactive),0.227,-0.518,0.471,0.201,0.287,0.332,-0.743,0.714,0.291,-0.376,-0.937,-0.0874,-0.366,-0.27,0.099,-0.051
